For 34 compounds, inhibition results are on record in ChEMBL document CHEMBL3433997, “St. Jude Leishmania screening dataset” (2016).

Several values for one entry are separate records, joined by “and”; a condition that tells them apart may be missing. Equal entries are not always repeated.

What all share (assay type): functional
Assay [1] concerns the target Solute carrier family 2, facilitated glucose transporter member 1 (Homo sapiens) (UniProt P11166). Kind of assay: ST_JUDE_LEISH: Cytotoxicity at 2uM final concentration against transgenic Leishmania Mexicana promastigotes LmGLUT1 that are glucose transport deficient and complemented with the human glucose transporter GLUT1. Activity is measured by DNA content using SYBR green in vitro.

For assay [2], the target named is Hexose transporter 1 (Plasmodium falciparum) (UniProt O97467). Kind of assay: ST_JUDE_LEISH: Cytotoxicity at 2uM final concentration against transgenic Leishmania Mexicana promastigotes LmPfHT that are glucose transport deficient and complemented with the Plasmodium falciparum hexose transporter. Activity is measured by DNA content using SYBR green in vitro.
Assay [3] concerns the target Glucose transporter (Leishmania mexicana) (UniProt O61059). Kind of assay: ST_JUDE_LEISH: Cytotoxicity at 2uM final concentration against transgenic Leishmania Mexicana promastigotes LmGT2 that are glucose transport deficient and complemented with the L. Mexicana glucose transporter 2. Activity is measured by DNA content using SYBR green in vitro.

Chain of Solute carrier family 2, facilitated glucose transporter member 1 (Homo sapiens) (P11166 whole entry): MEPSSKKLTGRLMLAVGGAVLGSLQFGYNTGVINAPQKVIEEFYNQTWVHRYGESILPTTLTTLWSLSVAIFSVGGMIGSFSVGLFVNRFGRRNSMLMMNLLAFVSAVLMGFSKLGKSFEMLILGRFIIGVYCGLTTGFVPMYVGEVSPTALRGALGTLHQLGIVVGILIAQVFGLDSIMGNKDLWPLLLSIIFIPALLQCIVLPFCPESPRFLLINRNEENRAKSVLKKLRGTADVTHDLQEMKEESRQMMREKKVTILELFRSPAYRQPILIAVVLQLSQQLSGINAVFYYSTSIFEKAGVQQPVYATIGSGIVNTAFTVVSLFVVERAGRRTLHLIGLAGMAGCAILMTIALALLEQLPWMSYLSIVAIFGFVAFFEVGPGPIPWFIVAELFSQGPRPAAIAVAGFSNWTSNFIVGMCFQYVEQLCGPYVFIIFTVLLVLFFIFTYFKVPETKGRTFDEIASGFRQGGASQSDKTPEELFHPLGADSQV

`Cc1[nH]c(C)c(-c2ccc(Oc3ccc(OC(F)(F)F)cc3)cc2)c(=O)c1Br`: the inhibition (in general, the relative decrease from the control value, in per cent) in assay [1] is -1.24% and 1.98%; in assay [2], -1.18% and 1.4%; in assay [3] it was -2.31% and 2.01%.

In the case of `CCNc1cc(C(=O)N[C@@H](Cc2ccccc2)[C@H](O)CN[C@H]2CCc3ccccc32)cc(N2CCCC2=O)c1`, the inhibition in assay [1] is 1.96%; in assay [2], 1.74%; in assay [3] it was 2%.

Regarding `N=C(NCc1ccc(O)cc1)Nc1nc(-c2ccc(OCCCn3ccnc3)cc2)cs1`, the results for the inhibition in assay [1], in assay [2] and in assay [3] were 1.63%, 0.11% and -3.09%, respectively.

On to `COC(=O)c1ccccc1COc1ccc(CC2(NC(=O)[C@H](Nc3ccc(C#N)c4ccccc34)C(C)(C)C)CCCC2)cc1`, for which the inhibition in assay [1] amounted to 4.44%; in assay [2], 4.29%; in assay [3], 2.22%.

Turning to `CCOc1ccccc1N1CCN(CCCNC(=O)/C(=C/C=C/c2cc3cc(Cl)c(Cl)cc3[nH]2)OC)CC1`, the inhibition is 1.44% in assay [1], -0.07% in assay [2] and 1.24% in assay [3].

For `COc1cccc(-c2nc(Nc3ccncc3)c3ncn(C)c3n2)c1`, the results for the inhibition in assay [1], in assay [2] and in assay [3] were 3.21%, 3.6% and 2.65%, respectively.

As to `CCc1cc(NCc2ccncc2)nc(Nc2ccc(F)cc2)n1`, the values for the inhibition in assay [1], in assay [2] and in assay [3] were 14.4%, 6.44% and 4.12%, respectively.

Take `O=C(Nc1ccc(OC2CCN(Cc3ccc(F)cc3)C2)c(Cl)c1)c1ccsc1` (configuration not stated): the results for the inhibition in assay [1], in assay [2] and in assay [3] were 4.02%, 3.33% and 1.2%, respectively.

For the compound `NC1CCCN(Cc2ccc(-c3cccc(-c4nc5ccccc5[nH]4)c3)cc2)C1` (configuration not stated), the values for the inhibition in assay [1], in assay [2] and in assay [3] were 3.53%, 4.34% and 4.25%, respectively.

As for `COc1ccc2nccc([C@@H](O)CNCCCN(C)CCOc3cc(F)cc(F)c3)c2c1`, the inhibition in assay [1] amounted to 6.85%; in assay [2] it was 7.45%; in assay [3], 6.99%.

As to `Cc1cccc2nc(-c3ccc(-c4ccc(CN5CCN(CCC#N)CC5)cc4)cc3)[nH]c12`, the inhibition in assay [1] amounted to 15.7%; in assay [2] it was 14.1%; in assay [3], 11.8%.

On to `CC(C)(C)c1ccc(NC(=O)c2ccc(CN3CCCN(Cc4ccsc4)CC3)cc2)cc1`, for which the inhibition in assay [1] was 9.06%; in assay [2], 10.4%; in assay [3], 11.9%.

As for `CCCCN(Cc1cccc(C(F)(F)F)c1Cl)c1ccc(C(O)(C(F)(F)F)C(F)(F)F)cc1`, the inhibition in assay [1] is 7.39%; in assay [2], 6.7%; in assay [3] it was 6.39%.

As for `CC(C)(C)c1ccc(NC(=O)c2cccc(CN3CCN(Cc4cccc(O)c4)CC3)c2)cc1`, the inhibition in assay [1] was 0.93%; in assay [2], -0.15%; in assay [3], 0.64%.

On to `CN1CCN(c2ccnc3ccc(NC(=O)Nc4ccc5c(c4)CCCC5=O)cc23)CC1`, for which the inhibition in assay [1] was 0.37%; in assay [2], 1.11%; in assay [3] it was 1.66%.

With `N#Cc1ccc2[nH]cc(CN3CCC4(CC3)CN(CCNCc3ccccc3)C(=O)CO4)c2c1`, the values for the inhibition in assay [1], in assay [2] and in assay [3] were 2.13%, -0.73% and 5.02%, respectively.

With `COc1ccc(NC(=O)/C=C/c2ccccc2Cl)cc1OCCN1CCC(N2CCCC2)CC1`, the inhibition in assay [1] turned out to be 2.99%; in assay [2] it was 3.87%; in assay [3], 4.44%.

With `Cc1cc(OCC2CCN(c3ncc(C(=O)NC4CC4)cc3Cl)CC2)ccc1F`, the values for the inhibition in assay [1], in assay [2] and in assay [3] were 1.62%, 1.07% and -1.06%, respectively.

As to `COc1ccc(-c2ccccc2CNC2Cc3ccccc3C2)cc1S(=O)(=O)NCCN1CCCC1`, the inhibition is 2.56% in assay [1], 0.5% in assay [2] and 2.53% in assay [3].

For the compound `Cc1cc(N[C@@H](Cc2ccccc2)C(=O)NCc2cccc(F)c2)nc(NCc2ccccc2C)n1`, the inhibition in assay [1] was determined as 5.14%; in assay [2], 4.67%; in assay [3], 3.17%.

Consider `CCCc1cc(NC2CCN(C)CC2)nc(Nc2cccc(OC)c2)n1`, for which the inhibition in assay [1] worked out at 8.68%; in assay [2], 6.18%; in assay [3], 6.84%.

Regarding `CCn1c(-c2nonc2N)nc2c(-c3cccc(NC(=O)Nc4cccc(OC)c4)c3)ncc(OCCCN)c21`, the inhibition in assay [1] amounted to 0.06%; in assay [2], 2.8%; in assay [3], 1.32%.

As to `CN(Cc1cnc2nc(N)nc(N)c2n1)c1ccc(C(=O)N[C@@H](CCC(=O)O)C(=O)O)cc1`, the inhibition in assay [1] is 3.29% and 4.83% and 0.58%; in assay [2], 2.33% and 2.91% and 0.06%; in assay [3] it was -0.37% and 1.34% and 3.42%.

As for `O=C(Nc1cccc(C(F)(F)F)c1)N1CCOC(CCN2CCC3(CCc4ccccc43)CC2)(c2ccc(Cl)c(Cl)c2)C1` (configuration not stated), the inhibition in assay [1] was 5.08%; in assay [2], 4.51%; in assay [3] it was 2.55%.

As for `COc1ccccc1C1CC(c2ccc(C)cc2)=NN1C(=O)c1ccccc1` (configuration not stated), the inhibition in assay [1] is 8.25%; in assay [2] it was 8.06%; in assay [3], 5.66%.

For `CC(=O)Nc1cccc(CNCc2ccc(-c3cnc(N4CCCC(c5ccccc5)C4)nc3)cc2)c1` (configuration not stated), the inhibition in assay [1] came to 4.23%; in assay [2] it was 2.57%; in assay [3], 2.2%.

With `COCCSc1nc2scc(C)c2c(=O)n1Cc1cccc(OC)c1`, the inhibition was 3.26% in assay [1], 4.92% in assay [2] and 4.9% in assay [3].

`N=C(N)NN=Cc1ccc2c(c1)Cc1ccccc1-2`: the inhibition turned out to be 8.82% in assay [1], 8.08% in assay [2] and 6.46% in assay [3].

For `CCCNCc1ccc(-c2ccc(CN(Cc3ccc4c(c3)OCO4)C(=O)[C@H]3CCCO3)cc2)nc1`, the inhibition in assay [1] stood at 13.6%; in assay [2] it was 10.6%; in assay [3], 8.76%.

Consider `CC(C)c1ccc(C=CC(=O)N2CCC(CCN3CCC(c4c[nH]c5ccccc45)CC3)CC2)cc1`, for which the inhibition in assay [1] was -1.34%; in assay [2], -1.09%; in assay [3], -0.06%.

Regarding `C=CC(=O)Nc1ccc(Cl)cc1C(O)c1ccccc1` (configuration not stated), the inhibition in assay [1] worked out at 2.6%; in assay [2], 2.07%; in assay [3], 2.36%.

For the compound `COc1cc(NC(=O)Nc2cc(C)nc3ccccc23)cc(OC)c1`, the values for the inhibition in assay [1], in assay [2] and in assay [3] were 0.54%, 0.94% and 2.05%, respectively.

Consider `Cc1cc(C(=O)CN2C(=O)NC(C)(c3cccc4ccccc34)C2=O)c(C)n1Cc1ccco1` (configuration not stated), for which the inhibition in assay [1] worked out at 6.55%; in assay [2], 6.14%; in assay [3] it was 4.09%.

Regarding `O=C(C=Cc1ccc(Cl)c(Cl)c1)NCCCCCN1CCC(CCNC(=O)c2cccc3ccccc23)CC1`, the inhibition amounted to 4.11% in assay [1], 2.98% in assay [2] and 2.03% in assay [3].
